High-throughput results from PubChem.
Only some compounds are listed: those with a hit (about 2.9% of all), similar ones and a draw of the others.
D3 antag – D3 dopamine receptor (human) antagonism. 360,000 tested, 2.5% active. D3R cells, DiscoveRx beta-arrestin luminescence, antagonist mode; hits give low values. max response, negative = inhibition, %. P35462; in the data active = max response below about -50%; inconclusive = no clear call, values can overlap the other calls; note: % is set by controls: 0 for no effect and ±100 for the full control effect
Target sequence (P35462 whole entry, looked up): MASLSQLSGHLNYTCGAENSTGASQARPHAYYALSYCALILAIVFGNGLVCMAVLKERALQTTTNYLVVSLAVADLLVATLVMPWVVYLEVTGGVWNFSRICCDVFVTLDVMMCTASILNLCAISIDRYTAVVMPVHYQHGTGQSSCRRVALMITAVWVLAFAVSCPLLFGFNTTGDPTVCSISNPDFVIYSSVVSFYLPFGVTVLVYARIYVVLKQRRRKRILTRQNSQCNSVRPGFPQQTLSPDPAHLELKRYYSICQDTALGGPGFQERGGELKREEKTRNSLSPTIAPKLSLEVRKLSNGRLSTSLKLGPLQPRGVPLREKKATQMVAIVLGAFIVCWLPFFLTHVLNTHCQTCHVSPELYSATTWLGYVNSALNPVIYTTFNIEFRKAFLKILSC
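Cells expressing the human receptor were seeded at 1500 cells/well, incubated overnight at 37 degrees C in 5% CO2, then exposed to library compounds with dopamine controls for 90 minutes at 37 degrees C before luminescent detection.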
a7 integrin act – activators of alpha7 integrin expression for muscular dystrophy. 350,000 tested, 0.064% active. alpha7betagal myoblasts, beta-gal FDG fluorescence, 48 h. Potency, µM (titrated, usually from 38.3 µM), for the others: top-dose activation, usual class: activators; active = well fitted activation curve with a large enough effect; inconclusive = small, poorly fitted or top-dose-only effect; inactive = no such curve, though single readings can be large or run the other way;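 note: potency is the fitted concentration of half-maximal effect; 100% = response of the positive control SU9516; nearly all actives have a fitted effect of over 60% in size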
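alpha7betagal+/- myoblasts (passage 13, 250/well) treated 48 h at 37C with compounds at 1:260 dilution of DMSO stock. Lysed, then beta-galactosidase activity read as FDG fluorescence (ex 480/em 540) after 30 min, with pre-read for autofluorescence.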
D3 ag – D3 dopamine receptor (human) agonism; P35462; D3R DiscoveRx beta-arrestin cells, luminescence, 90 min; max activation, %; 410,000 tested, 0.58% active; AID 652048; in the data active = max activation above about 30%; note: 0% is about no effect
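Agonist mode: compounds and dopamine controls were applied to plated cells for 90 min at 37 degrees C after an overnight attachment at 1500 cells/well. Luminescent read-out followed 30 - 60 minutes at room temperature with DiscoveRx detection reagent.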
Active calls of the source: *.

What do the screens show for `COC(=O)c1[nH]c2ccccc2c1NC(=O)CN1CCCCCC1`?
D3 antag: -53*; a7 integrin act: -55%; D3 ag: 8

Results for CCN(CC)CCNC(=O)C1(O)c2cc(Br)ccc2NC(=O)N1c1ccccc1 (stereo unspecified) ?
D3 antag: 3; a7 integrin act: 0%; D3 ag: 1

Results for CCOC(=O)C1CCN(Cc2ccc(OCc3ccccc3)cc2)CC1 ?
D3 antag: -19; a7 integrin act: 0%; D3 ag: -11

How did CCOC(=O)C1=C(c2ccccc2)NC(=O)NC1c1ccc(N(C)C)cc1 (stereo unspecified) do in these assays?
D3 antag: 3; a7 integrin act: -14%; D3 ag: 7

Results for Cc1ccc(NC(=O)c2nc[nH]c2C(=O)NCCCCNC(=O)c2[nH]cnc2C(=O)Nc2ccc(C)cc2)cc1 ?
D3 antag: 146; a7 integrin act: -5%; D3 ag: 42*

What do the screens show for `COC(=O)c1ccc(C23CC4(C2)[C@H](CN(Cc2cccnc2)[C@@H]4c2ccccc2)C3c2ccccc2)cc1` (stereo partly specified)?
D3 antag: -28; a7 integrin act: 0%; D3 ag: 47*

What do the screens show for `C=CCn1c(-c2cc(OC)cc(OC)c2)n[nH]c1=S`?
D3 antag: -59*; a7 integrin act: -2%; D3 ag: -1

Results for CCn1c2c(c3cc(Br)ccc31)CCC/C2=N\O ?
D3 antag: 10; a7 integrin act: 14%; D3 ag: 36*

Results for CCOC(=O)c1cnc2ccc(OC)cc2c1Nc1ccc2c(c1)OCCO2 ?
D3 antag: -70*; a7 integrin act: -56%; D3 ag: 0

Results for CCOC(=O)[C@H]1[C@H]2COc3ccc(C)cc3[C@@H]2N2C(=O)c3ccc(C)cc3NC(=O)[C@@]12C ?
D3 antag: 0; a7 integrin act: -4%; D3 ag: -10

How did CC1CCCCC1Nc1nc2ccc(Cl)cc2n2cnnc12 (stereo unspecified) do in these assays?
D3 antag: 4; a7 integrin act: -14%; D3 ag: 35*

Results for CCOC(=O)c1ccc(NC(=O)c2nc[nH]c2C(=O)NCCCCNC(=O)c2[nH]cnc2C(=O)Nc2ccc(C(=O)OCC)cc2)cc1 ?
D3 antag: 100; a7 integrin act: 17%; D3 ag: 3

What do the screens show for `COc1ccccc1OCC(=O)Nc1ccc(-c2nnc(-c3ccco3)o2)cc1`?
D3 antag: -6; a7 integrin act: 5%; D3 ag: -3

What do the screens show for `CCC(C)NCCOCCSc1ccc(Cl)cc1` (stereo unspecified)?
D3 antag: -78*; a7 integrin act: -68%; D3 ag: -10

Results for O=C(NCCN1CCOCC1)c1ccc(Cl)cc1 ?
D3 antag: -69*; D3 ag: -71

Results for CCOc1ccccc1OCCCOc1ccc(C)cc1Br ?
D3 antag: 46; a7 integrin act: 19%; D3 ag: -1

Results for CCNC(=O)C1CCCN(C(=O)c2ccc(OC)cc2)CC1 (stereo unspecified) ?
D3 antag: -16; D3 ag: -5

How did CCC(=O)N1CCc2cc(S(=O)(=O)NCCC(=O)N3CCN(c4cccc(C)c4)C(C)C3)ccc21 (stereo unspecified) do in these assays?
D3 antag: 18; a7 integrin act: inconclusive; D3 ag: 1

How did CCOc1ccccc1CNS(=O)(=O)c1cc(-c2onc(C)c2C)ccc1OC do in these assays?
D3 ag: -2

How did CCOC(=O)C1CCCN(CCC(=O)Nc2ccc(Br)cc2)C1 (stereo unspecified) do in these assays?
D3 antag: -50*; a7 integrin act: -2%; D3 ag: -16

How did O=c1oc(-c2cccc(Cl)c2)nc2c1cnn2-c1ccccc1 do in these assays?
D3 antag: -23; a7 integrin act: 11%; D3 ag: -4

What do the screens show for `CCCS(=O)(=O)N1CCCC(C(=O)NCCCN2CCN(c3ccccc3F)CC2)C1` (stereo unspecified)?
D3 antag: -53*; a7 integrin act: -22%; D3 ag: 31*

Results for CC(C)(C)NC(=O)CN1CCC(O)(c2ccc3c(c2)OCO3)CC1 ?
D3 antag: -3; a7 integrin act: -2%; D3 ag: -1

Results for Cc1cc(=O)[nH]c(SCc2cccc3ccccc23)n1 ?
D3 antag: -10; a7 integrin act: -13%; D3 ag: 9

Results for C[C@@]12C(=O)Nc3ccc(Br)cc3C(=O)N1[C@H]1c3cc(Cl)ccc3OC[C@@H]1[C@@H]2c1ccccc1 ?
D3 antag: -22; a7 integrin act: -15%; D3 ag: -6

What do the screens show for `O=C(NC1CCN(Cc2ccccc2)CC1)c1ccc(Cn2c(=S)[nH]c3ccc(N4CCOCC4)cc3c2=O)cc1`?
D3 antag: -71*; a7 integrin act: -27%; D3 ag: -12

Results for COC(=O)c1cc(NC(=S)N2CCN(c3ccccn3)CC2)cc(C(=O)OC)c1 ?
D3 antag: 50; a7 integrin act: -1%; D3 ag: 11

Results for Cc1oc(-c2cccs2)nc1CN1CCN(CCC(C)C)C(CCO)C1 (stereo unspecified) ?
D3 antag: -14; a7 integrin act: -20%; D3 ag: -9

What do the screens show for `CCc1ccc(NC(=O)CSC2=C(C#N)C(c3ccco3)C3=C(CCCC3=O)N2)cc1` (stereo unspecified)?
D3 antag: -18; a7 integrin act: -23%; D3 ag: 2

What do the screens show for `CCc1nc2ccc(C(=O)N3CCN(C(=O)c4ccco4)CC3)cn2c1N(C)Cc1cccs1`?
D3 antag: 72; D3 ag: 2
